Rac1 wt modul: alters GTP binding to wildtype human Rac1; P63000; GST-Rac1 beads, fluorescent GTP binding, flow cytometry; actives lie on both sides; 0 = cold GTP competed, 100 = untreated; GTP binding activity (% of control), % at 10 µM; 190,000 tested, 0.27% active; AID 757;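 active = GTP binding activity at least 20 points away from the 100% control level, either lower or higher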
Rab7 wt GTP bind: modulators of GTP binding to dog Rab7 wildtype GTPase; GST-Rab7 beads, fluorescent GTP binding, flow cytometry; actives lie on both sides; untreated = 100%, excess cold GTP = 0%; 190,000 tested, 0.055% active; AID 758; GTP binding activity (percent of control), % at 10 µM;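 active = fluorescent GTP binding to Rab7 beads changed by at least 20 points from the 100% baseline, either direction, mostly lower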;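 note: median green fluorescence of bound Bodipy-FL-GTP per Rab7 bead population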
HRas wt GTP: modulators of GTP binding to human HRas wildtype | P01112 | GST-Ras wt beads, Bodipy-FL-GTP binding, flow cytometry; actives lie on both sides | GTP binding activity, % at 10 µM | 190,000 tested, 0.14% active;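 active = GTP binding activity at least 20% away from the 100% baseline, either lowered as inhibitor or raised as activator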
Target sequence (P01112 whole entry, looked up): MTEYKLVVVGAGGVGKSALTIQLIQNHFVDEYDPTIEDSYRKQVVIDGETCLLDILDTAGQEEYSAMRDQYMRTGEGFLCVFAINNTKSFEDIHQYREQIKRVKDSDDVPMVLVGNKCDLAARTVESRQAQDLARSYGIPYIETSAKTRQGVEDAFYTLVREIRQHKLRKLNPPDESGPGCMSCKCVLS
Rac1 act GTP bind: modulators of GTP binding to human Rac1 activated mutant. P63000. GST-Rac1 activated beads, fluorescent GTP binding, flow cytometry; actives lie on both sides; 100% means binding = to untreated wells. percent activity (GTP binding), % at 10 µM. 190,000 tested, 0.11% active;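 active = GTP binding at least 20 percentage points away from the 100% baseline, in either direction, so actives lie on both sides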
Rab2 wt GTP: changes GTP binding to wildtype dog Rab2A, up or down; P61105; GST-Rab2 wt beads, Bodipy-GTP binding, flow cytometry; GTP binding activity, % at 10 µM; 190,000 tested, 0.19% active; AID 760;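 active = GTP binding activity at least 20 points away from 100%, either lowered or raised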
Cdc42 wt: modulators (inhibitors or activators) of GTP binding to human Cdc42 wildtype | P60953 | GST-Cdc42 beads, Bodipy-GTP binding, flow cytometry; actives lie on both sides | percent activity (GTP binding), % at 10 µM | 190,000 tested, 0.2% active;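 active = percent activity GTP binding at least 20 points away from the 100% baseline, either down as inhibitor or up as activator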;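 note: median bead fluorescence of bound Bodipy-FL-GTP at 100 nM; below 100% means less GTP binding so inhibitor and above means activator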
Target sequence (P60953 whole entry, looked up): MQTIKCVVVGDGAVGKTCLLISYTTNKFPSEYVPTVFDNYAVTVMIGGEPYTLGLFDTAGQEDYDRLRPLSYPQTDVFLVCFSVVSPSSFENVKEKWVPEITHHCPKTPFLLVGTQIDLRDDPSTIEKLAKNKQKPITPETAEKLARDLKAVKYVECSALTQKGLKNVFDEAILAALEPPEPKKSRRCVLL
Of the large screens only hits and unclear results are named; the others gave an inactive call; [ ] = remark or other dose. In the library only some 0.37% were active in any assay of this set; here they are far more common.

N#CCCNc1c(Cl)cc(Cl)cc1C(=O)O	none
C/C=N/NC(=O)CCNC(=O)c1ccccc1	none
Cc1ccccc1NC(=O)CN1C(=O)S/C(=C\c2ccc(-c3cc(C(=O)O)ccc3C)o2)C1=O	Cdc42 wt 79.0
Cc1nc2nc(SCC(=O)O)nn2c(C)c1Cc1ccccc1Cl	Rab2 wt GTP 78.0
O=C(N/N=C/c1ccc([N+](=O)[O-])o1)c1cn(-c2ccccc2)nc1-c1ccc(Cl)cc1	Rac1 wt modul 79.0
Cc1ccc(OCC(=O)NCc2cccs2)c([N+](=O)[O-])n1	none
CSc1ncc(CN2CCN(C(C)C)C(CCO)C2)cn1 (stereo not given)	none
O=[N+]([O-])c1cc(-c2ncccn2)c([N+](=O)[O-])s1	Rac1 act GTP bind 76
Cc1ccccc1OCCn1cc(C(=O)O)c2ccccc21	Rac1 wt modul 151.0[activator], Rab7 wt GTP bind 122.0[activator], HRas wt GTP 124.0[activator], Rac1 act GTP bind 128.0[activator], Rab2 wt GTP 126.0[activator], Cdc42 wt 123.0[activator]
COc1ccc(OC)c(Nc2nc(-c3sc(N)nc3C)cs2)c1	Rac1 wt modul 79.0, HRas wt GTP 79.0, Cdc42 wt 77.0
COc1ccc(-c2c3c(nc4sc5c(=O)[nH]c(C)nc5c24)CCC3)cc1	Rac1 wt modul 76, Rab2 wt GTP 76
CCn1cc(C(=O)OCC(=O)c2cc(C)n(-c3cccc(C(F)(F)F)c3)c2C)c(=O)c2ccc(C)nc21	Rac1 wt modul 70.0, Rac1 act GTP bind 74.0, Rab2 wt GTP 72.0, Cdc42 wt 79.0
CC1(C)Cc2c(sc(NC(=S)NC(=O)c3ccccc3)c2C(=O)O)CO1	Rac1 wt modul 70.0, HRas wt GTP 67.0, Rac1 act GTP bind 63.0, Rab2 wt GTP 69.0 (no result: Rab7 wt GTP bind, Cdc42 wt)
Cc1c(CCC(=O)O)c(=O)oc2cc(O)ccc12	none
O=C(O)c1cc(N2N=C(C(F)(F)F)/C(=C/C=C/c3ccco3)C2=O)ccc1Cl	Rac1 act GTP bind 76, Cdc42 wt 79
Cc1nc(Cl)c2c(n1)NC1=C(O2)C(=O)CCC1	none
Cc1ccccc1-n1c(SCc2c(C)noc2C)nnc1-c1ccncc1	none
Cc1nc2nc(SCC(=O)O)nn2c(C)c1Cc1c(F)cccc1Cl	Rac1 wt modul 78.0, HRas wt GTP 78.0, Rac1 act GTP bind 70.0, Rab2 wt GTP 73.0, Cdc42 wt 72.0
Cn1cccc1/C=C1\SC(=S)N(NC(=O)c2ccccc2Cl)C1=O	Rac1 wt modul 78
COC(=O)c1ncn(C2OC(COC(C)=O)C(OC(C)=O)C2OC(C)=O)n1 (stereo not given)	none
COc1cc2c(cc1NCc1ccccn1)oc1ccccc12	none
COc1ccc(CCn2c(C(C)C)nc3c(c(=O)c4ccccc4n3C)c2=O)cc1	Rab2 wt GTP 77
COc1cc(-c2cc(=O)c3c(O)cc(O)cc3o2)ccc1O	Rac1 wt modul 78
O=C(COC(=O)c1ccc2c(c1)C(=O)N(c1cccc3ncccc13)C2=O)c1ccc(Cl)cc1	none
CC(CCc1ccccc1)NS(=O)(=O)c1ccccc1 (stereo not given)	none
CCOC(=O)Cn1c(=O)c2c(nc(N3CCCCC3)n2C)n(C)c1=O	Rac1 wt modul 142[activator], Cdc42 wt 123[activator]
N#Cc1c(-c2cccc(Br)c2)cc(-c2ccco2)[nH]c1=O	Rac1 wt modul 75, Rac1 act GTP bind 76, Cdc42 wt 79
CC(C)Nc1nnc(SC(C)C(=O)Nc2ccc(Cl)cn2)s1 (stereo not given)	none
O=C(NCc1cccs1)c1cnc2ccccn2c1=O	none
O=C1c2ccccc2-n2c1nc1ccccc1c2=O	Rac1 wt modul 77.0
CCOc1cc(/C=N/NC(=O)C(C)Sc2ccccc2)ccc1O (stereo not given)	Rac1 wt modul 78
CCOc1ccccc1NC(=O)CSc1nnc2ccc(-c3ccncc3)nn12	none
Cc1ccc(C(=O)Nn2c(O)c(C=C3N=c4ccccc4=N3)sc2=S)cc1	Rac1 wt modul 72, HRas wt GTP 73, Rac1 act GTP bind 79, Cdc42 wt 73
CC(C)(C)C(=O)OCC1OC(n2cnc(C(N)=O)n2)C(O)C1O (stereo not given)	Rac1 wt modul 120.0[activator]
Nc1nc(CN2CCN(c3ccccc3F)CC2)nc(N2CCCc3ccccc32)n1	Cdc42 wt 79.0
CCOC(=O)c1[nH]ncc1CN1CCN(Cc2ccccc2)C(CCO)C1 (stereo not given)	none
Cc1cc(C)n(CC(O)Cn2c3ccc(Cl)cc3c3cc(Cl)ccc32)c(=O)n1 (stereo not given)	none
Cc1ccc(S(=O)(=O)Nc2cccc3c2CCCC3)cc1	none
Cc1cc(C(=O)NNC(=O)C2CCCC2)c(C)o1	none
CCN(CC1COc2ccccc2O1)S(=O)(=O)c1ccc(C)cc1 (stereo not given)	none
COc1ccc(-c2cc(C#N)nc(N3CCNCC3)n2)cc1	Rac1 wt modul 131[activator], HRas wt GTP 125[activator], Rac1 act GTP bind 131[activator], Rab2 wt GTP 127[activator], Cdc42 wt 131[activator]
Cc1ccccc1OCCn1cc(/C(N)=N/O)c2ccccc21	none
COc1cc(N=Nc2c(C)n(C)n(-c3ccccc3)c2=O)ccc1N	none
O=C(Nc1cccc2ccccc12)c1cnccn1	Rab7 wt GTP bind 75, HRas wt GTP 71, Rac1 act GTP bind 77, Rab2 wt GTP 67, Cdc42 wt 73
COc1cc(N=c2oc3c(C)ncc(CO)c3cc2C(N)=O)cc(OC)c1OC	Rac1 wt modul 64.0, HRas wt GTP 68.0, Rab2 wt GTP 67.0, Cdc42 wt 68.0
CCOC(=O)c1c(NC(=O)/C=C/c2ccc3c(c2)OCO3)sc(C)c1CC	Rac1 act GTP bind 77
O=[N+]([O-])c1ccc(/C=N/N=C/c2ccc([N+](=O)[O-])o2)o1	none
O=C(O)Cc1coc2cc3c(cc12)CCC3	Rab7 wt GTP bind 79.0
COc1ccc(-c2nn3c(-c4ccco4)nnc3s2)cc1OC	Rac1 wt modul 70, HRas wt GTP 68, Rab2 wt GTP 71, Cdc42 wt 68
CCCOC(=O)CC1C(=O)NCCN1C(=O)OC(C)(C)C (stereo not given)	none
CCOC(=O)c1c(NC(=O)CSc2nnc(Cc3ccccc3)o2)sc(C(C)=O)c1C	none
COc1ccc(-c2nnc3ccc(SCC(=O)Nc4cc(C)on4)nn23)cc1OC	none

Source: PubChem (NMMLSC)
